Experimental data as given in PubChem BioAssay (EPA / NIEHS).
Active and inactive are the calls of the source. How the source made its calls: active means hit-call score of the fitted dose curve at least 0.9, where 1 is the maximum; inactive means score below 0.9.

Experiments:
[1] = read-out: Macrophage colony-stimulating factor (MCSF), CSF1 (gene 1435); experiment: BSK_hDFCGF_MCSF: BioMAP Diversity Plus: hDFCGF Assay for Macrophage colony-stimulating factor (MCSF) Biomarker Activity (AID 2283060); conditions: primary human foreskin fibroblasts; actives raise or lower the signal
Procedure, shortened: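 ELISA read-out of M-CSF in human dermal foreskin fibroblast cultures, 24 h after chemical dosing; gain or loss of signal fitted bidirectionally relative to DMSO baseline.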

[2] = BSK_hDFCGF_SRB: Viability Assessment in the BioMAP Diversity Plus: hDFCGF Assay (AID 2283061); conditions: primary human foreskin fibroblasts;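 further: cells exposed to compound for 24 h before the read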
Procedure, shortened: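 Primary human foreskin fibroblasts; 24 h post-dose; fixed 10% TCA, stained 0.1% SRB, A560 read; total protein as overt cytotoxicity measure; curves fit bidirectionally vs DMSO control.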

[3] = read-out: TIMP metallopeptidase inhibitor 1 (TIMP1), TIMP1 (gene 7076); experiment: BSK_hDFCGF_TIMP1: BioMAP Diversity Plus: hDFCGF Assay for TIMP metallopeptidase inhibitor 1 (TIMP1) Biomarker Activity (AID 2283062); conditions: primary human foreskin fibroblasts; actives raise or lower the signal
Procedure, shortened: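 ELISA readout of TIMP-1 from human dermal foreskin fibroblast cultures 24 h post-dosing. Curves were fitted in both directions against DMSO baseline, with SRB total-protein staining in parallel cultures as a cytotoxicity check.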

[4] = read-out: Monokine induced gamma interferon (MIG), CXCL9 (gene 4283); experiment: BSK_hDFCGF_MIG: BioMAP Diversity Plus: hDFCGF Assay for Monokine induced gamma interferon (MIG) Biomarker Activity (AID 2283063); conditions: primary human foreskin fibroblasts; actives raise or lower the signal
Procedure, shortened: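 Fibroblasts (human foreskin, primary) dosed, 24 h, MIG by ELISA; fit bidirectional vs DMSO.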

[5] = read-out: Plasminogen activator inhibitor-1 (PAI1), SERPINE1 (gene 5054); experiment: BSK_hDFCGF_PAI1: BioMAP Diversity Plus: hDFCGF Assay for Plasminogen activator inhibitor-1 (PAI1) Biomarker Activity (AID 2283066); conditions: primary human foreskin fibroblasts; actives raise or lower the signal
Procedure, shortened: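 Human foreskin fibroblasts in the hDFCGF system were dosed with compound for 24 h; PAI-1 was quantified by ELISA. Bidirectional curve fitting used DMSO as negative control and baseline.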

[6] = read-out: Intercellular Adhesion Molecule 1 (ICAM1), ICAM1 (gene 3383); experiment: BSK_KF3CT_ICAM1: BioMAP Diversity Plus: KF3CT Assay for Intercellular Adhesion Molecule 1 (ICAM1) Biomarker Activity (AID 2283067); conditions: primary human keratinocytes with fibroblasts; actives raise or lower the signal
Procedure, shortened: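 ELISA readout of ICAM-1; KF3CT human skin co-culture (keratinocytes + foreskin fibroblasts), 24 h post-dose; gain/loss fit vs DMSO baseline.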

[7] = read-out: Interferon-gamma inducible Protein 10 (IP10), CXCL10 (gene 3627); experiment: BSK_KF3CT_IP10: BioMAP Diversity Plus: KF3CT Assay for Interferon-gamma inducible Protein 10 (IP10) Biomarker Activity (AID 2283068); conditions: primary human keratinocytes with fibroblasts; actives raise or lower the signal
Procedure, shortened: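 In a primary skin co-culture of keratinocytes and fibroblasts, IP-10 is quantified by ELISA at 24 h after dosing. SRB staining of parallel wells monitors overt toxicity. Curves are fitted both directions against DMSO.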

[8] = BSK_KF3CT_SRB: Viability Assessment in the BioMAP Diversity Plus: KF3CT Assay (AID 2283069); conditions: primary human keratinocytes with fibroblasts;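 further: total protein by sulforhodamine B staining as a cytotoxicity measure; read 24 h after compound addition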
Procedure, shortened: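 Human keratinocyte and foreskin fibroblast co-culture exposed to chemical for 24 h. Total protein measured in parallel cultures by 0.1% sulforhodamine B staining after 10% TCA fixation, read at 560 nm; bidirectional fit relative to DMSO.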

[9] = read-out: Interleukin-1 alpha (IL1a), IL1A (gene 3552); experiment: BSK_KF3CT_IL1a: BioMAP Diversity Plus: KF3CT Assay for Interleukin-1 alpha (IL1a) Biomarker Activity (AID 2283070); conditions: primary human keratinocytes with fibroblasts; actives raise or lower the signal
Procedure, shortened: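 Primary human keratinocyte plus foreskin fibroblast co-culture, dosed and measured at 24 h in 96-well plates. IL-1a level quantified by ELISA; bidirectional fit relative to DMSO.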

[10] = read-out: TIMP metallopeptidase inhibitor 2 (TIMP2), TIMP2 (gene 7077); experiment: BSK_KF3CT_TIMP2: BioMAP Diversity Plus: KF3CT Assay for TIMP metallopeptidase inhibitor 2 (TIMP2) Biomarker Activity (AID 2283071); conditions: primary human keratinocytes with fibroblasts; actives raise or lower the signal
Procedure, shortened: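 Human primary keratinocyte/foreskin fibroblast co-culture dosed with chemical and sampled at 24 h. TIMP-2 levels quantified by ELISA; bidirectional fitting against DMSO negative control as baseline.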

[11] = read-out: Transforming growth factor beta 1 (TGFb1), TGFB1 (gene 7040); experiment: BSK_KF3CT_TGFb1: BioMAP Diversity Plus: KF3CT Assay for Transforming growth factor beta 1 (TGFb1) Biomarker Activity (AID 2283072); conditions: primary human keratinocytes with fibroblasts; actives raise or lower the signal
Procedure, shortened: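 Human keratinocyte plus foreskin fibroblast primary co-culture, dosed with chemical for 24 h. TGF-b1 quantified by ELISA. Activity fitted bidirectionally against DMSO negative control as baseline.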

[12] = read-out: C-C motif chemokine 2 (Homo sapiens) (UniProt P13500); experiment: BSK_KF3CT_MCP1: BioMAP Diversity Plus: KF3CT Assay for Monocyte Chemoattractant Protein 1 (MCP1/CCL2) Biomarker Activity (AID 2283073); conditions: primary human keratinocytes with fibroblasts; actives raise or lower the signal
Procedure, shortened: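 KF3CT skin co-culture (keratinocytes/foreskin fibroblasts), 24 h post-dose; MCP-1 by ELISA; gain/loss of signal fit bidirectionally vs DMSO baseline.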

[13] = read-out: Matrix Metallopeptidase 9 (MMP9), MMP9 (gene 4318); experiment: BSK_KF3CT_MMP9: BioMAP Diversity Plus: KF3CT Assay for Matrix Metallopeptidase 9 (MMP9) Biomarker Activity (AID 2283074); conditions: primary human keratinocytes with fibroblasts; actives raise or lower the signal
Procedure, shortened: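 Human keratinocyte and foreskin fibroblast co-culture exposed to chemicals for 24 h; MMP9 biomarker measured by ELISA, bidirectional fitting relative to DMSO; cytotoxicity tracked by SRB total protein staining in parallel cultures.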

[14] = read-out: urokinase plasminogen activator (uPA), PLAU (gene 5328); experiment: BSK_KF3CT_uPA: BioMAP Diversity Plus: KF3CT Assay for urokinase plasminogen activator (uPA) Biomarker Activity (AID 2283075); conditions: primary human keratinocytes with fibroblasts; actives raise or lower the signal
Procedure, shortened: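 Primary human keratinocyte/foreskin fibroblast co-culture exposed to chemical; uPA measured by ELISA at 24 h. Bidirectional fit versus DMSO, with parallel SRB total-protein staining for cytotoxicity.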

CD40, CD40 (gene 958) = experiment: BSK_LPS_CD40: BioMAP Diversity Plus: LPS Assay for CD40 Biomarker Activity (AID 2283076); conditions: primary human HUVEC with PBMC; actives raise or lower the signal
Procedure, shortened: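 ELISA readout of CD40 in HUVEC/PBMC co-culture (BSK_LPS system), 24 h post-dosing; bidirectional curve fit, DMSO baseline; parallel SRB total-protein staining for cytotoxicity.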

[15] = read-out: E-selectin (Homo sapiens) (UniProt P16581); experiment: BSK_LPS_Eselectin: BioMAP Diversity Plus: LPS Assay for Eselectin Biomarker Activity (AID 2283077); conditions: primary human HUVEC with PBMC; actives raise or lower the signal
Procedure, shortened: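 ELISA readout of E-selectin, 24 h post-dose, HUVEC + PBMC co-culture (LPS system). Gain or loss of signal vs DMSO baseline, bidirectional fit.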

[16] = read-out: Interleukin-8 (IL8), CXCL8 (gene 3576); experiment: BSK_LPS_IL8: BioMAP Diversity Plus: LPS Assay for Interleukin-8 (IL8) Biomarker Activity (AID 2283078); conditions: primary human HUVEC with PBMC; actives raise or lower the signal
Procedure, shortened: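 HUVEC + PBMC co-culture, LPS-activated; test chemicals dosed, IL-8 read by ELISA at 24 h. Bidirectional curve fit vs DMSO baseline (gain or loss of signal).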

[17] = BSK_LPS_SRB: Viability Assessment in the BioMAP Diversity Plus: LPS Assay (AID 2283079); conditions: primary human HUVEC with PBMC;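 further: total protein by sulforhodamine B absorbance as a cytotoxicity measure; measured one day after compound addition; fitted in both directions against DMSO so loss or gain of signal counts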
Procedure, shortened: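 HUVEC + PBMC co-culture, LPS-stimulated; compound 24 h. 10% TCA fix, 0.1% SRB stain, A560. Bidirectional fit vs DMSO.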

[18] = read-out: Vascular cell adhesion molecule 1 (VCAM1), VCAM1 (gene 7412); experiment: BSK_hDFCGF_VCAM1: BioMAP Diversity Plus: hDFCGF Assay for Vascular cell adhesion molecule 1 (VCAM1) Biomarker Activity (AID 2283065); conditions: primary human foreskin fibroblasts; actives raise or lower the signal
Procedure, shortened: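 ELISA read-out of VCAM-1 on human skin fibroblasts, 24 h post-dose; gain or loss of signal fitted bidirectionally against DMSO baseline.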

Measured: outcome

Chain of E-selectin (Homo sapiens) (P16581 whole entry, looked up): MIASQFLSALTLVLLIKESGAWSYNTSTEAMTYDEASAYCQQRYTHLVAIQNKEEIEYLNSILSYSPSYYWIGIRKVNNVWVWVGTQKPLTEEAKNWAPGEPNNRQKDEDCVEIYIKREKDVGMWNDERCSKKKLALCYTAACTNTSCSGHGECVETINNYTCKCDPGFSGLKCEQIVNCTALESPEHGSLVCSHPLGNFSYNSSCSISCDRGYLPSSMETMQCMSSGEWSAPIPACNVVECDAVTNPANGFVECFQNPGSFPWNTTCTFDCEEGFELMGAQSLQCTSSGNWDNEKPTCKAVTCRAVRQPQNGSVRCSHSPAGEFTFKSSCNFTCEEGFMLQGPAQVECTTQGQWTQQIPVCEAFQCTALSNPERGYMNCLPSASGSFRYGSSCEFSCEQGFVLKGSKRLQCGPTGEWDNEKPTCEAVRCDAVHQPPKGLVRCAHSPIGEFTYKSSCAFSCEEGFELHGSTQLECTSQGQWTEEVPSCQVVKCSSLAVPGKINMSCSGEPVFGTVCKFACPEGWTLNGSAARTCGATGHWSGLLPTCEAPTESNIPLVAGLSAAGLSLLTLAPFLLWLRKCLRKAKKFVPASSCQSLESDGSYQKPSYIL

Cc1ccc(N)cc1N
not listed: [18]
inactive: all other assays above

O=C(O)C(F)(F)OC(F)(F)C(F)(F)OC(F)(F)C(=O)O
not listed: [11] | [14]
inactive: all other assays above

CCOS(=O)(=O)OCC
not listed: [14] | [18]
inactive: all other assays above

CCC(C)(C)c1ccc(O)cc1
not listed: [18]
inactive: all other assays above
